Screens deposited in PubChem BioAssay by several laboratories.
L major viab – inhibitors of Leishmania major promastigote growth; Leishmania major promastigotes, resazurin fluorescence viability; inhibition, % at 10 µM; 200,000 tested, 9% active; AID 1063; in the data active means inhibition above about 50%;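 further: promastigotes grown with compound for 44 hours at 28 °C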
CHOP inhibitor – CHOP inhibition in unfolded protein response. CHO-K1 CHOP-promoter luciferase, tunicamycin-induced, 15-18 h. inhibition, % at 10 µM. 220,000 tested, 3.8% active;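 active means compounds that reduced the stress-induced luciferase reporter signal by more than about 70% of percent inhibition, limit read from the data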;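 further: 0% = tunicamycin plus vehicle and 100% = wells without tunicamycin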
Arbovirus inh – arbovirus infection inhibition; arbovirus infection cell-based antiviral screen; inhibition, % at 10 µM; AID 1251; 200,000 tested, 0.37% active; in the data active means inhibition above about 30%
WT yeast gro inh – growth inhibition of WT yeast, mitochondrial fusion screen; mitochondrial fusion phenotypic screen, WT strain; inhibition, % at 10 µM; 190,000 tested, 2.1% active; in the data active means inhibition above about 58%; tested in S. cerevisiae
CHOP inh conf – confirmation of CHOP induction inhibitors. CHO-CHOP promoter luciferase reporter, tunicamycin-induced, luminescence. inhibition, % at 10 µM. 2,100 tested, 45% active. shares compounds with CHOP inhibitor;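 active means mean of three repeat readings of reporter signal inhibition above a set limit, cut at about 70% in these data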;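 further: 0% = tunicamycin plus vehicle and 100% = wells lacking tunicamycin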
* hit, by the source's call; x = no result given. Hits are enriched below; roughly 12% of the tested compounds scored in any of these assays.

SMILES	L major viab	CHOP inhibitor	Arbovirus inh	WT yeast gro inh	CHOP inh conf
O=C(O)c1nn(-c2ccccc2-c2n[nH]c(=O)[nH]c2=O)c(=O)[nH]c1=O	x	0	x	x	x
O=C(C1CC1)N1CCc2cc(S(=O)(=O)N3CCOCC3)ccc21	-3	-5	2	-8	x
CCOC(=O)C1(Cc2ccccc2)CCN(Cc2cccc3nccnc23)CC1	44	-6	5	2	x
NCCOc1ccc(C23CC4CC(CC(C4)C2)C3)cc1	101*	105*	-33	97*	-9
O=C(Nc1ccccc1Cl)c1ccccc1Oc1ccc(C(F)(F)F)cc1[N+](=O)[O-]	79*	105*	-19	83*	81*
CCC(=O)Nc1ccc(C(=O)NNC(=O)COc2cccc(C)c2)cc1	-3	22	3	1	x
CC(C)(C)c1cc(OC(=O)c2ccccc2F)ccc1O	1	105*	-35	72*	17
CCC(C)N1CCNCC1 (centres undefined)	-2	28	4	12	x
Cc1sc(NC(=O)Cn2c(=O)oc3ccccc32)nc1-c1ccc(Cl)cc1	10	98*	0	8	34
CCCOc1cc(CC(=O)NCc2ccco2)ccc1OC	2	9	6	-3	x
CO[C@@H]1O[C@@H]2COC(c3ccccc3)O[C@@H]2[C@@H](OC)[C@@H]1O (some centres undefined)	-3	11	0	4	x
Cc1cc(Cl)n2c(nc3cc(F)c(F)cc32)c1C#N	91*	105*	-25	81*	124*
COC(=O)c1cn[nH]c1NC(=S)Nc1ccc(Cl)c(Cl)c1	32	97*	12	47	24
COc1ccc(-n2c(-c3cc(-c4ccccc4)sc3N)n[nH]c2=S)cc1	x	100*	x	x	8
CCCNC(=O)COC(=O)c1ccccc1C(=O)c1ccc(Cl)c([N+](=O)[O-])c1	11	102*	-29	-11	-19
CCCCOc1ccc(CC2CCC(=O)NC2=O)cc1 (centres undefined)	0	34	0	-7	x
Clc1ccc(CN2CCCCCCC2)cc1	2	23	1	26	x
COc1ccc(CC(=O)OCC(=O)NCCc2ccccc2)cc1OC	-5	-4	3	-17	x
Cc1ccc(SCC(=O)Nc2ccc(-c3nc4ccccc4[nH]3)cc2)cc1	2	102*	-5	16	6
O=C(Nc1ccc(Cl)c([N+](=O)[O-])c1)c1ccc(NCCCN2CCOCC2)c([N+](=O)[O-])c1	45	97*	-41	6	-5
O=C(/C=C/Sc1ccc(C(F)(F)F)cn1)c1ccccc1	x	104*	x	x	-31
CCOc1ccccc1N1CCN(S(=O)(=O)c2ccc3c4c(cccc24)C(=O)N3)CC1	74*	99*	4	24	9
Cc1ccc(-c2cc(-c3ccc(C)o3)nc(N)c2C#N)cc1	28	101*	-3	-28	10
CCc1nnc(NC(=O)c2ccc(S(C)(=O)=O)cc2)s1	x	-5	x	x	x
COc1ccccc1CCNC(=O)c1cc(-c2ccncc2)nc2ccc(Br)cc12	13	104*	0	-8	-74
SMILES	L major viab	CHOP inhibitor	Arbovirus inh	WT yeast gro inh	CHOP inh conf
Cc1cc(-c2cc(-c3ccc(Cl)cc3)nc(N)c2C#N)co1	62*	106*	-1	4	-48
CNCC(O)COc1ccccc1 (centres undefined)	-6	104*	0	14	5
CC(C)c1ccc(NC(=O)CSc2nc(-c3ccccc3F)nc3nc[nH]c23)cc1	-4	100*	10	-5	94*
O=C(Nc1cccc(NC(=O)c2ccc(-c3ccc(Br)cc3)o2)c1)c1ccccc1	4	-25	-7	7	x
O=C(CCCCCn1c(=S)[nH]c2ccc(N3CCOCC3)cc2c1=O)NCc1cccc(Cl)c1	-1	61	-11	9	x
CCc1cc(SC#N)cc(CC)c1NC(=O)CCl	20	97*	-11	-12	43
Cc1ccc(S(=O)(=O)N(Cc2cc3ccccc3[nH]c2=O)c2cccc(C)c2)cc1	x	0	x	x	x
Cc1cccnc1NC(=O)c1c(O)c2ccccc2n(C)c1=O	1	98*	3	-2	100*
CCn1ncc(Br)c1C(=O)Nc1ccn(C23CC4CC(CC(C4)C2)C3)n1	20	-5	1	29	x
O=CNNC(=O)c1cccc([N+](=O)[O-])c1	28	35	-8	-16	x
O=C(O)CSCC(=O)Nc1ccc(C2CCCCC2)cc1	-4	99*	1	0	108*
Nc1cccc2c1C(=O)N(C(=O)/C=C/c1cccc(F)c1)C2=O	-7	103*	1	9	127*
CCCCNc1c(N)n(CC(C)C)c(=O)[nH]c1=O	4	-25	0	-15	x
O=C(Cn1nc(-c2cccc([N+](=O)[O-])c2)c2ccccc2c1=O)NCC1CCCO1 (centres undefined)	2	21	1	-2	x
Cc1cccc(CN2CCN(c3ccccn3)CC2)c1	2	x	x	x	x
CCCCCCSc1nsc(NC(=O)CCC)n1	2	106*	-26	17	103*
COc1ccc(C(c2nnnn2CC2CCCO2)N2CCN(c3ccccc3)CC2)cc1 (centres undefined)	-2	-17	11	11	x
O=c1[nH]c(NNC(=S)NC2CCCCC2)nc2c1C1(CCCC1)Cc1ccccc1-2	x	103*	x	x	110*
Cc1ccc(CNCC(O)(c2ccccc2)c2ccc(Cl)cc2)cc1 (centres undefined)	42	99*	-20	69*	135*
Cn1c(=O)[nH]c(=O)c2[nH]c(N(Cc3ccccc3)Cc3ccccc3)nc21	16	111*	-12	-2	114*
Nc1nnnn1/N=C/c1cccc(OCc2ccccc2Cl)c1	6	104*	2	-14	51
Cn1c(Cl)c(C(=O)Nc2ccc(Cl)cc2)c2ccccc21	1	-16	-13	2	x
O=C1N=C(N2CCN(c3cccc4ccccc34)CC2)S/C1=C/c1cccs1	23	42	-17	25	x
CCN(CC)C(=O)CSc1nnc(CNc2ccc(F)cc2)o1	-3	21	6	17	x
C/C=C/C(=O)N1c2ccc(C)cc2C(C)=CC1(C)C	x	48	x	x	x
S=c1nc[nH]c2c1ncn2C1CCCC1	x	-5	x	x	x
Cc1ccc(SCCNS(=O)(=O)c2ccc(F)cc2)cc1	53*	97*	-8	46	6
O=C(Nc1ccc(C2SCCS2)cc1)c1ccccc1	x	-30	x	x	x
O=c1c(Cl)c(N/N=C/c2ccc(Cl)cc2)cnn1-c1ccccc1	27	102*	14	29	59
COc1cccc(CN2CCN(CCc3ccccc3)C(CCO)C2)c1OC (centres undefined)	20	14	-2	-14	x
